# Assay outcomes as filed in PubChem.
# Shown is part of a subset that was picked to be rich in hits.
# FBPA Giardia inh = qHTS Assay for Inhibitors of Fructose-1,6-bisphosphate Aldolase from Giardia Lamblia. purified Giardia FBPA. Potency, µM (doses to about 59.6 µM), usual class: inhibitors. 0.71% of 290,000 active. AID 2451, 2010; also: nearly all actives have a fitted effect of over 55% in size
# Target sequence (A8B2U2 whole entry, looked up): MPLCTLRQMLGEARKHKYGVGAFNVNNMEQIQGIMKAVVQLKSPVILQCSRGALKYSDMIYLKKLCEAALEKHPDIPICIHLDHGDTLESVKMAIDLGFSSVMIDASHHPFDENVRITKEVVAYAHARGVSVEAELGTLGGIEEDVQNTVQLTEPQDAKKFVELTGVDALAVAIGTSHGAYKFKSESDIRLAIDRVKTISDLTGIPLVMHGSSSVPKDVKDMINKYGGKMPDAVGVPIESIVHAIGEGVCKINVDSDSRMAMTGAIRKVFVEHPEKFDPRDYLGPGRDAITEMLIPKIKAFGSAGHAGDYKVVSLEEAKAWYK
#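 40 nM FBPA preincubated 10 min at RT with compound (up to 57.5 uM final), then substrate plus GAPDH/TPI/NAD/arsenate coupling and diaphorase/resazurin added. Fluorescence read after 20 min at RT, 525/598 nm.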
# Shiga toxin inh = A qHTS for Small Molecule Inhibitors of Shiga Toxin | 9.2% of 290,000 active | inhibition, % at 38.7 µM | Vero cells, Shiga toxin protein synthesis inhibition reporter; in the data active = inhibition mostly above about 28%, no sharp cut-off; inactive = mostly below about 43%
# Cycloheximide cs = Cycloheximide Counterscreen for Small Molecule Inhibitors of Shiga Toxin | cell reporter, cycloheximide protein synthesis inhibition counterscreen | 12% of 300,000 active | max response, %; in the data active = max response mostly above about 13%, no sharp cut-off; inactive = mostly below about 14%; also: read at 38.3 µM for the half of the compounds with a filed dose
# LmPK inhibitor = qHTS Assay for Inhibitors of Leishmania Mexicana Pyruvate Kinase (LmPK) | Q27686 | purified LmPK, Kinase-Glo ATP luminescence, 1 h | Potency, µM (titrated, usually from 57.5 µM), actives largely listed as inhibitors | 0.37% of 290,000 active | AID 1721, 2009
#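 ATP generated from ADP (0.1 mM) and PEP (0.5 mM) by 0.1 nM LmPK over 1 h at room temperature (pH 7.2 imidazole buffer) was detected by coupled luciferase luminescence. Values were normalized to uninhibited and no-enzyme wells.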
# Sm TGR inh = qHTS Assay for the Inhibitors of Schistosoma Mansoni Peroxiredoxins; Schistosoma mansoni thioredoxin glutathione reductase (TGR), Q962Y6; purified TGR, DTNB reduction, TNB absorbance 405 nm; Potency, µM (doses to about 114 µM), most hits filed as inhibitors; 3% of 360,000 active; AID 485364, 2010; also: nearly all actives have a fitted effect of over 60% in size
#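 First, TGR (20 nM dispensed) and NADPH were mixed with compound. Second, a 15 min room-temperature incubation followed. Third, further NADPH and then DTNB were added to start the reaction. Finally, TNB absorbance was monitored kinetically.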
# TbPYK inhibitor = qHTS of Trypanosoma Brucei Inhibitors | TbPYK enzyme, Kinase-Glo Plus ATP luminescence, 45 min | Potency, µM (doses to about 76.8 µM), actives largely listed as inhibitors | 0.12% of 410,000 active; also: nearly all actives have a fitted effect of over 50% in size
#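 Quantitative HTS: titrated library compounds versus trypanosomal pyruvate kinase in TEA buffer (pH 7.2) containing KCl, MgCl2, BSA and Tween-20. Reactions were initiated with ADP, 130 uM final. Kinase-Glo Plus luminescence was read after 45 min at RT.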
# Numbers stand for hits; i = inactive; ? = inconclusive; nt = no result given; + = active, no number. Unless noted, calls follow the shape of the dose curve; as a rule, active = well fitted curve in the direction sought with a large enough effect; inconclusive = small, poorly fitted or top-dose-only effect, or another doubt; inactive = no such curve, though single readings can be large; an effect the other way counts as inactive or inconclusive.
SMILES,FBPA Giardia inh,Shiga toxin inh,Cycloheximide cs,LmPK inhibitor,Sm TGR inh,TbPYK inhibitor
CCCn1c(CC)nc([N+](=O)[O-])c1Sc1ccc(C)cc1,i,i,i,i,i,i
CCc1ccc(NS(=O)(=O)c2ccc(NC(=O)N3CCCC3)cc2)cc1,nt,nt,nt,nt,i,i
CC1CCC(NC(=O)c2nc(Cn3ccc([N+](=O)[O-])n3)no2)CC1 (stereo not given),i,i,i,i,?,i
Cc1ccc(C(=O)NC(=S)NCc2ccco2)cc1,i,i,35,i,?,i
COC(=O)c1ccc(OCC(=O)c2ccccc2)cc1,i,67,46,?,i,i
COc1ccc(C(=O)CSc2ncn[nH]2)cc1OC,?,i,i,i,i,i
COc1ccc(Cc2nc3ccc(C(=O)NCc4ncc(C)[nH]4)cc3o2)cc1OC,i,i,i,i,i,i
COCCCn1c(C)cc(C(=O)CN2c3cccc4cccc(c34)S2(=O)=O)c1C,nt,nt,nt,nt,22.4µM,i
CC(C)C(=O)NN(C(=O)C(C)C)c1nc2ccccc2s1,i,i,i,i,i,i
COc1ccc(N=C2NC(=O)/C(=C\c3ccco3)S2)cc1,i,66,23,i,28µM,i
N#C/C(=C\c1cccnc1)c1nc2c(s1)CCCC2,i,156,44,i,i,i
CC(=O)c1cccc(NC(=O)c2ccc(C)o2)c1,i,i,26,i,i,i
CC(=O)Nc1c(C(=O)N2CCOCC2)sc2nc3c(cc12)COC(C)(C)C3,i,i,i,i,i,i
CCCOc1ccc(-c2csc(N)n2)cc1[N+](=O)[O-],i,+,45,i,i,i
Cc1c(F)cccc1NC(=O)C1CCCN1S(=O)(=O)c1ccc(F)cc1 (stereo not given),nt,nt,nt,nt,i,i
COCc1nnc(NC(=O)c2sc3ccccc3c2Cl)s1,i,91,44,i,i,i
COC(=O)c1ccccc1NS(=O)(=O)c1cc2c(cc1C)N(C)CCO2,nt,nt,nt,nt,i,i
COc1cc(SC)ccc1C(=O)N1CCC(Cc2ccccc2)CC1,i,i,i,nt,nt,nt
COc1ccccc1NS(=O)(=O)c1cccc(C(=O)NCC(c2cccs2)N(C)C)c1 (stereo not given),nt,nt,nt,nt,nt,i
CCCC(=O)Nc1nc2c(s1)COc1ccccc1-2,i,31,24,i,i,i
O=C1C=CC(=O)N1c1cccc(-c2ccccc2)c1,i,i,i,?,0.71µM,5µM
COc1ccc2oc(C(=O)N(Cc3ccco3)Cc3cccs3)c(C)c2c1,nt,nt,nt,nt,?,i
COCCn1c(C)cc(O)c(C(c2ccc(OC)cc2)N2CCCCC2)c1=O (stereo not given),nt,nt,nt,nt,?,i
FCCCOc1ccc(-c2nccc(-c3ccc(F)cc3)n2)cc1,i,i,i,i,i,i
CCOC(=O)Cn1c(=O)n(CC2CCCO2)c2nc(-c3c(F)cccc3Cl)nc(C(N)=O)c21 (stereo not given),nt,nt,nt,nt,i,i
SMILES,FBPA Giardia inh,Shiga toxin inh,Cycloheximide cs,LmPK inhibitor,Sm TGR inh,TbPYK inhibitor
CCc1noc(C)c1C(=O)N1CCCC(N2CCN(c3cccc(Cl)c3)CC2)C1 (stereo not given),nt,i,i,i,i,i
CCOc1ccc(C(=O)NCC(=O)OCc2csc(-c3ccccc3)n2)cc1,i,i,i,i,i,i
O=C(CN1CCCCC1)NC(=O)NC1CCCCC1,nt,nt,nt,nt,i,i
O=C(CSc1nc2ccc(Cl)cc2[nH]1)c1cccs1,i,122.4,57.8,i,i,i
Cc1ccc(NC(=O)COC(=O)c2ccn(C)n2)cc1,i,i,20,i,i,i
Cc1ccccc1C(=O)Nc1ccccc1NC(=O)c1ccccc1Br,i,i,i,i,i,i
CC(C)CNC(=S)NNC(=O)c1ccc2c(c1)OCO2,i,i,i,i,i,i
Cc1cccc(-c2noc(CSc3ccccc3)n2)c1,i,67,44,i,i,i
COc1ccccc1-n1c(O)c(/C=N/N2CCCCC2)c(=O)n(-c2ccccc2OC)c1=S,i,33,i,i,i,i
O=C(NCCC1=CCCCC1)c1cnsn1,i,46,35,i,i,i
Cc1nc2cc3nc(C)sc3cc2s1,i,109.2,36.3,i,i,i
O=C(O)[C@@H](O)[C@@H](O)[C@H](O)[C@H](O)CO,?,nt,nt,nt,nt,i
Cc1ccc(NCc2nnc3n2CCCCC3)cc1Cl,nt,nt,nt,nt,i,i
c1ccc2c3c([nH]c2c1)-c1[nH]ncc1CC3,i,i,i,i,i,i
CCN(CCCNC(=O)c1cc2c(Cl)nc3ccccc3c2s1)Cc1ccccc1,nt,nt,nt,nt,89.1µM,i
Cc1ccc(NC(=O)c2cccs2)cc1[N+](=O)[O-],i,38,36,i,i,i
O=C(Nc1ccccc1)c1ccc2ccccc2n1,i,94,49,i,i,i
COc1cccc(S(=O)(=O)N(C)C[C@@H]2OCc3cnnn3CCCC(=O)N([C@H](C)CO)C[C@@H]2C)c1,nt,nt,nt,nt,nt,i
NC(=O)c1ccsc1NC(=O)Cc1ccc([N+](=O)[O-])cc1,i,i,30.8,i,i,i
COC(=O)c1ccc(C(NC(=O)OCc2ccccc2)/C(I)=C/[C@@H](C)C(=O)Nc2ccccc2)cc1 (stereo not given in full),i,nt,nt,nt,nt,nt
CCOC(=O)C(C(=O)OCC)C(c1ccccc1)N1CCN(c2ccccc2)CC1 (stereo not given),nt,nt,nt,nt,nt,i
COc1cccc2sc(Nc3nnc(-c4cccs4)o3)nc12,?,73.8,21.5,i,i,i
CC1CC1C(=O)Nc1ccc(-c2ccccc2)cc1 (stereo not given),i,83,45,i,i,i
COC(=O)c1c(N2C(=O)[C@H]3[C@@H](C2=O)[C@]2(C(=O)Nc4c(C)cc(C)cc42)N2CCC[C@@H]32)sc(C)c1C,i,i,i,i,i,i
COc1ccc(-c2noc(CSc3nc4ccccc4[nH]3)n2)cc1OC,nt,nt,nt,nt,i,i
SMILES,FBPA Giardia inh,Shiga toxin inh,Cycloheximide cs,LmPK inhibitor,Sm TGR inh,TbPYK inhibitor
O=C(N/N=C/c1cccnc1)c1ccc([N+](=O)[O-])cc1,i,i,i,i,i,i
COc1ccc(/C=N/NC(=O)c2ccccc2Cl)cc1CSc1nc2ccccc2s1,i,i,i,i,i,i
O=C(Nc1ccc(Nc2ccccc2)cc1)c1ccc(Cl)cc1Cl,nt,nt,nt,nt,nt,i
O=C(NNc1nc2ccc(F)cc2s1)c1cccc(F)c1,i,85,42,i,i,i
CC(C)Oc1ccc(C(=O)CCN2CCCCC2)cc1,i,i,i,i,0.4µM,i
O=C1/C(=C/c2cccs2)CCC/C1=C\c1cccs1,nt,107.8,39.4,i,i,i
COc1ccc(-c2cn3c(n2)sc2cc(C(=O)NCCc4ccc(OC)cc4OC)ccc23)cc1,nt,nt,nt,nt,i,i
